{
  "source": "PubChem BioAssay AID504770",
  "about": "(ICCB-Longwood Screening Facility, Harvard Medical School, 2011)",
  "note": "Out of some 130,000 compounds screened, about 350 (0.27%) were called active. The full list was thinned out, with actives kept by preference. Values without a mark were called inactive. No stated cut-off is given here; in the data, active means z-score below about -2 (passing the limit was not always enough); inactive means the rest.",
  "data": [
    {"assay": "PubChem AID 504770", "conditions": "E. coli YBA685 rctB-dependent plasmid, OD600 growth, 3 h; active compounds read low", "values": [
      {"smiles": "CCOC(=O)c1sc(-c2ccccc2)nc1CSc1nccn1C", "z-score": 1.15},
      {"smiles": "Nc1nc(/C(=C/CC(=O)O)C(=O)N[C@@H]2C(=O)N3C(C(=O)O)=CCS[C@H]23)cs1", "z-score": -1.1},
      {"smiles": "COc1cc(OC)c(C(=O)OCC(=O)N(C)C2CCCCC2)cc1OC", "z-score": 0.65},
      {"smiles": "CCn1c(SCC(=O)Nc2ccc3c(c2)OCCCO3)nc2cc(S(N)(=O)=O)ccc21", "z-score": 2.15},
      {"smiles": "CCCc1nc2c3ccccc3ncn2n1", "z-score": "-5.5 (active)"},
      {"smiles": "O=C1CC2(CCN(C(=O)Cc3ccccc3)CC2)Oc2ccccc21", "z-score": 2.85},
      {"smiles": "CCOc1ccc(/C=c2/sc3nnc(-c4ccccc4C)n3c2=O)cc1", "z-score": -0.2},
      {"smiles": "COC(=O)N/N=C/c1c[n+]([O-])c2ccccc2[n+]1[O-]", "z-score": "-3.7 (active)"},
      {"smiles": "CCc1ccc(C(=O)CCC(=O)O)s1", "z-score": "-3.1 (active)"},
      {"smiles": "CCCCn1c2nc3ccccc3nc2c2c(N)ncnc21", "z-score": 0.2},
      {"smiles": "COc1ccc(-c2cc(C(=O)NCCCN3CCOCC3)no2)cc1", "z-score": 0.4},
      {"smiles": "CC(C)(C)c1ccc(CNCc2ccco2)cc1", "z-score": 0.35},
      {"smiles": "Cc1ccc(C(C(=O)NCc2ccccc2)N(Cc2ccco2)C(=O)Cn2nnc3ccccc32)cc1", "note": "(configuration not stated)", "z-score": -0.35},
      {"smiles": "O=C1NC(=Nc2ccc(O)cc2)S/C1=C\\c1ccc(C(=O)O)cc1", "z-score": -0.6},
      {"smiles": "CCOc1ncccc1C(=O)Nc1ccc2c(c1)OCCO2", "z-score": -0.25},
      {"smiles": "O=C1CCc2cc(S(=O)(=O)NCC3CCCO3)cc3c2N1CC3", "note": "(configuration not stated)", "z-score": 0.8},
      {"smiles": "Cc1cc(C(=O)Oc2ccc(C(=O)c3ccc(F)cc3)cc2)on1", "z-score": -0.2},
      {"smiles": "Cn1[nH]c2nc3[nH]n(C)c(=O)c3c(-c3ccccc3)c2c1=O", "z-score": 0.65},
      {"smiles": "CC(=O)Oc1ccc2c(=O)c(-c3ccccc3)coc2c1C", "z-score": 0.9},
      {"smiles": "CCc1ccc(CCC(=O)O)cc1", "z-score": 0.8},
      {"smiles": "C(=C\\c1ccccc1)/CNCCCN1CCOCC1", "z-score": -0.45},
      {"smiles": "Cc1nn(-c2ccccc2)c(OC(=O)c2ccc(Br)o2)c1Sc1ccccc1", "z-score": 0},
      {"smiles": "CSc1nc(=O)n(Cc2ccccn2)c2c1CCC2", "z-score": -0.15},
      {"smiles": "O=C(NC1CCCC1)c1cc(-c2ccccc2)on1", "z-score": 0.55},
      {"smiles": "CC(=O)Oc1cccc2c1OC(C)(C)C2", "z-score": 1.6},
      {"smiles": "O=C(OCN1C(=O)c2ccccc2C1=O)c1ccccc1O", "z-score": 0.65},
      {"smiles": "CC(=O)NCc1n[nH]c(=O)c2ccccc12", "z-score": -0.4},
      {"smiles": "CC(=O)Nc1ccc(N2C(=O)C=CC2=O)cc1", "z-score": "-2.5 (active)"},
      {"smiles": "Cc1nc2c3ccccc3n3c(CCCC(=O)NCc4ccccn4)nnc3n2n1", "z-score": 1.15},
      {"smiles": "Cc1nc(S(=O)(=O)NCc2ccc(-c3cccs3)cc2)cn1C", "z-score": -0.2},
      {"smiles": "S=C(Nc1ccccc1)NC1CC2CCCC(C1)N2C1CC1", "note": "(configuration not stated)", "z-score": -0.5},
      {"smiles": "O=C1C(=O)N(CCO)C(c2ccccc2)/C1=C(/O)c1ccccc1", "note": "(configuration not stated)", "z-score": -0.3},
      {"smiles": "Cc1ccc(Cn2c(=O)c3ccccc3n3c(SCC4CCCO4)nnc23)cc1", "note": "(configuration not stated)", "z-score": -0.7},
      {"smiles": "O=c1[nH]nc2ccccn12", "z-score": 1},
      {"smiles": "CCSc1nnc(SCC(=O)c2ccc3[nH]c(=O)[nH]c3c2)s1", "z-score": 1.6},
      {"smiles": "Cc1c(Sc2nc3ccccc3s2)c(=O)[nH]c2cc3c(cc12)OCO3", "z-score": 1},
      {"smiles": "Cc1ccc(C(=O)C(C)Sc2nnc3ccccn23)cc1", "note": "(configuration not stated)", "z-score": -0.05},
      {"smiles": "CC1(C)CC(=O)c2c(SCCO)sc(C#N)c2C1", "z-score": -0.35},
      {"smiles": "COc1ccccc1-c1nnc(C2CCN(S(=O)(=O)c3ccc(C)cc3)CC2)o1", "z-score": 0.85},
      {"smiles": "CC(CC(=O)OCc1ncc(-c2ccccc2)o1)c1ccccc1", "note": "(configuration not stated)", "z-score": 0.65},
      {"smiles": "CN1/C(=C\\C(=O)COC(=O)C(C)(C)C)C(C)(C)c2ccccc21", "z-score": -0.4},
      {"smiles": "NS(=O)(=O)c1cc(OCC(F)(F)F)ccc1OCC(F)(F)F", "z-score": -0.85},
      {"smiles": "Cc1ccc(NC(=O)c2ccc3nc(N4CCOCC4)sc3c2)cc1", "z-score": -1.3},
      {"smiles": "Cc1c(C(=O)NCc2ccc(OC(C)C)cc2)oc2ccc3c(c12)C=CC(C)(C)O3", "z-score": 0.85},
      {"smiles": "CCc1n[nH]c(=O)c2cc3sccc3n12", "z-score": -0.2},
      {"smiles": "O=C(Cn1nnc(-c2ccccc2)n1)NC(=O)NCc1ccccc1", "z-score": -0.5},
      {"smiles": "Cc1onc(-c2c(Cl)cccc2Cl)c1/C=N/O", "z-score": -0.4},
      {"smiles": "Cc1ccccc1C(=O)CC#N", "z-score": "-3.2 (active)"},
      {"smiles": "Cc1ccc2c(c1)c1c(n2CC(O)CN2CCCCC2)C(=O)CCC1", "note": "(configuration not stated)", "z-score": -0.35},
      {"smiles": "CC(=O)Oc1ccc(OC(C)=O)c2c1C1C=CC2CC1", "z-score": 0.85},
      {"smiles": "Cc1cccc(NC2=NC3CS(=O)(=O)CC3S2)c1", "note": "(configuration not stated)", "z-score": -0.4},
      {"smiles": "O=C(CSc1ccccn1)Nc1cc(C(F)(F)F)cc(C(F)(F)F)c1", "z-score": -0.4},
      {"smiles": "C=CCNc1nc(SC)nc2ccccc12", "z-score": 1.45},
      {"smiles": "OCc1nc(-c2ccccc2)cs1", "z-score": -0.45},
      {"smiles": "CC1CCCC(C)N1C(=O)COC(=O)c1ccccc1I", "note": "(configuration not stated)", "z-score": 1.25},
      {"smiles": "Cc1ccc(NNC(=O)C(C)(C)O)c(C)c1", "z-score": -0.15},
      {"smiles": "C/C=C/C(=O)Nc1ccc(N2CCN(c3ccc(C(F)(F)F)cn3)CC2)nc1", "z-score": 0.05},
      {"smiles": "Cc1nnsc1C(=O)NC(=O)c1ccccc1O", "z-score": 0.45},
      {"smiles": "O=C1CCCC2=C1C(c1ccccn1)Nc1ccc3ncccc3c12", "note": "(configuration not stated)", "z-score": -0.55},
      {"smiles": "CC(=O)NCc1ccc(C(=O)COC(=O)c2cc(-c3ccccc3)nn2-c2ccccc2)o1", "z-score": 0.5},
      {"smiles": "COc1ccc2c(CC(=O)OCc3cc(Cl)c4c(c3)OCCCO4)coc2c1", "z-score": -0.55},
      {"smiles": "CCN(CC)S(=O)(=O)c1ccc(C(=O)NCCn2c(C)cc3ccccc32)cc1", "z-score": 0.65},
      {"smiles": "CCCCn1c2ccccc2c2nc3ccccc3nc21", "z-score": 0.05},
      {"smiles": "N#Cc1c(C(F)(F)F)cc(=O)[nH]c1S", "z-score": -0.6},
      {"smiles": "CC(=O)Nc1ccc(C(=O)N(C)Cc2cccc(F)c2)cc1", "z-score": 1.3},
      {"smiles": "Cc1nc(/N=C(/N)NC(=O)c2ccccc2)nc2ccccc12", "z-score": 0.6},
      {"smiles": "N#CC(C#N)=Cc1ccc(-c2cccc(C(=O)O)c2)o1", "z-score": 1.85},
      {"smiles": "CCOc1ccc(N=C2CSC(=O)N2)cc1", "z-score": -0.95},
      {"smiles": "CCCc1cc(=O)oc2c1c(C)nn2C", "z-score": 0.15},
      {"smiles": "CCOC(=O)c1c(NC(=O)c2cc3ccccc3o2)sc2c1CC(C)(C)OC2", "z-score": 1.4},
      {"smiles": "N#CC1=CN(Cc2ccccc2)C=C(/C=N/Nc2ccc(F)cc2)C1", "z-score": -0.9},
      {"smiles": "CC(C)CNC(=O)c1cc(-c2ccc(Br)cc2)on1", "z-score": -0.2},
      {"smiles": "O=C(CCc1ccccc1)Nc1nnc(SCC(=O)N2CCCCCC2)s1", "z-score": -0.2},
      {"smiles": "O=C(NCCN1CCOCC1)C1CCN(C(=O)c2cc3sccc3n2Cc2ccc(F)cc2)CC1", "z-score": -0.45},
      {"smiles": "Cc1cc(/C=C2\\C(=O)NC(=S)N(c3ccccc3F)C2=O)c(C)n1-c1ccc(Cl)c(C(=O)O)c1", "z-score": -0.8},
      {"smiles": "CCCOc1ccc(NC(=O)CC2SC(N)=NC2=O)cc1", "note": "(configuration not stated)", "z-score": -1.1},
      {"smiles": "C=CCN(CC=C)C(=O)COc1ncnc2sccc12", "z-score": -0.3},
      {"smiles": "O=C(CNC1CCCC1)Nc1ccc(N2CCCC2)cc1", "z-score": -0.15},
      {"smiles": "O=S1(=O)CCN(Cc2cc(F)cc3c2OCOC3)CC1", "z-score": 0.35},
      {"smiles": "Cc1ccc2oc(-c3ccccc3C)nc2c1", "z-score": 1.9},
      {"smiles": "O=C1C=CC(=O)N1c1ccc(Br)cc1", "z-score": 0.05},
      {"smiles": "N#CC1=C(N)C(C#N)(C#N)C(c2cccs2)C=C1C1CC1", "note": "(configuration not stated)", "z-score": -0.95},
      {"smiles": "Cc1cccc(C(=O)Nc2nnc(/N=C/c3ccc(Br)s3)s2)c1", "z-score": -0.85},
      {"smiles": "CN1CCCc2cc(-c3ccnc4ccccc34)ccc21", "z-score": 0.35},
      {"smiles": "COc1ccc(C(=O)Nc2ccc(-n3nncc3-c3ccccc3)cc2)cc1", "z-score": -0.9},
      {"smiles": "Cc1ccc(-c2nnc(NCc3ccco3)c3ccccc23)cc1C", "z-score": -0.6},
      {"smiles": "CC(NC(=O)CC1=NS(=O)(=O)c2ccccc2N1)c1ccccc1", "note": "(configuration not stated)", "z-score": 0.8},
      {"smiles": "COc1ccc2oc(=O)c(C(=O)NC(C)(C)C)cc2c1", "z-score": -0.45},
      {"smiles": "O=C(Nc1ccc(F)cc1)n1ncc2cc(Cl)ccc21", "z-score": 1.1},
      {"smiles": "COC(F)(C(=O)N1CCOCC1)C(F)(F)F", "note": "(configuration not stated)", "z-score": -0.4},
      {"smiles": "CCN1CCN(C(=O)c2ccc(/C=C3/Sc4ccccc4N(Cc4ccccc4C)C3=O)cc2)CC1", "z-score": 0.25},
      {"smiles": "S=C1SCN(CCN2CCOCC2)CN1Cc1ccccc1", "z-score": "-2.95 (active)"},
      {"smiles": "O=C(OCC(=O)N1CCCC1)c1ccccc1OCc1ccccc1Cl", "z-score": 0.2},
      {"smiles": "COc1ccc(NC(=O)c2cc(F)cc3c2OCOC3)cc1", "z-score": 1.45},
      {"smiles": "COC(=O)C(C)N(C#N)c1nc(N(C)C)nc(N(C)C)n1", "note": "(configuration not stated)", "z-score": -0.3},
      {"smiles": "COc1ccc(CNC(=O)COc2ncnc3ccccc23)cc1", "z-score": 0.2},
      {"smiles": "COC(=O)CC1=C(C(=O)OC)C2(C(=O)N1)C(C#N)=C(N)Oc1ccccc12", "note": "(configuration not stated)", "z-score": 0.45},
      {"smiles": "COc1ccc(CN2CN(C(C)C)CSC2=S)cc1", "z-score": -1.55},
      {"smiles": "Cn1cc(NC(=O)N2CCc3ccccc3C2)c2ccccc21", "z-score": 0.5},
      {"smiles": "CC(=O)Oc1cccc2c1C(=O)C=CC2=O", "z-score": "-6.5 (active)"},
      {"smiles": "Cc1csc(=O)n1CC(=O)OCC(=O)c1ccc(Cl)s1", "z-score": 1.15},
      {"smiles": "CCc1cccc(NS(=O)(=O)c2cc(Br)cc3c2N(C(=O)C2CC2)CC3)c1", "z-score": "-2.9 (active)"},
      {"smiles": "O=C(COc1ccc(Cl)cc1)Nc1c(-c2ccc(F)cc2)nc2ccccn12", "z-score": -0.15},
      {"smiles": "O=C1c2ccc(-c3nc4ccc(Cl)cc4c(=O)o3)cc2C(=O)N1CC1CCCO1", "note": "(configuration not stated)", "z-score": -0.25},
      {"smiles": "Cc1ccccc1C(=O)N(CC#N)CC#N", "z-score": -0.6},
      {"smiles": "O=C1CCCC2=C1C(c1ccccn1)C1=C(CCCC1=O)O2", "z-score": "-2.45 (active)"},
      {"smiles": "CN1CCN(c2nc(C34CC5CC(CC(C5)C3)C4)cs2)CC1", "z-score": 0.45}
    ]}
  ]
}
